PubChem BioAssay AID2783 (National Center for Advancing Translational Sciences (NCATS), 2010)
Records with an inconclusive call do not appear. Calls of active or inactive are those of the source. The call rests on the fitted dose curve; in most records, active means well fitted inhibition curve with a large enough effect in the polarisation, with a control signal flat (not every such curve was filed as active); inconclusive means small, poorly fitted or top-dose-only effect, or effect the other way, or a change in a side signal; inactive means no such curve, though single readings can be large or run the other way; the % refers to the polarisation.

These molecules were tested against Menin (Homo sapiens) (UniProt O00255) (assay: Confirmation of Inhibitors Targeting the Menin-MLL Interaction in MLL Related Leukemias: Competition With Fluorescein Labeled MLL-derived Peptide). Settings: Fluorescence polarization, fluorescein-MLL peptide displacement from menin; series mostly up to 100 µM.
Chain of Menin (Homo sapiens) (O00255 whole entry, looked up): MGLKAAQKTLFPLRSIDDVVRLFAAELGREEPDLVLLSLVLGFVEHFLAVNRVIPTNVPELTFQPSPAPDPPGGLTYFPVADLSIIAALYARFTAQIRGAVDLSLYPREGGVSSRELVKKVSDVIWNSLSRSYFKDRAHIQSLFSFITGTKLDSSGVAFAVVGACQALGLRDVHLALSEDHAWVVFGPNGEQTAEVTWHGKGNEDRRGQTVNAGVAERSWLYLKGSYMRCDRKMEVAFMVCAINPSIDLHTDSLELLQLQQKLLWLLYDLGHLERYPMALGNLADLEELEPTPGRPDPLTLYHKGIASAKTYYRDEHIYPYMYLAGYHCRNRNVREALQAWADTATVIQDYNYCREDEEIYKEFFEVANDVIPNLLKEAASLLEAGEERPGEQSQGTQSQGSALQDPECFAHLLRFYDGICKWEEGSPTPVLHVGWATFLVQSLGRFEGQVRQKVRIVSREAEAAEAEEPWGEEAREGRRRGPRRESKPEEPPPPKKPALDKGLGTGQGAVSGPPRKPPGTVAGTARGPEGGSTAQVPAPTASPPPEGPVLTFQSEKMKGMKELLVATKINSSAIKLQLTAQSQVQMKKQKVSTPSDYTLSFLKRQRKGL
In the case of `CCC(=O)Nc1ccc(-c2cc(-c3ccccc3)nc(-c3ccc(NC(=O)CC)cc3)n2)cc1`, the outcome is reported as “inactive”. In the case of `Cn1c(=O)[nH]c(=O)c2c1nc(Br)n2CCSc1nc2ccccc2o1`, the outcome is reported as “inactive”. `Cc1nc(N2CCN(C)CC2)c2c3c(sc2n1)CCCC3` was tested, and the outcome was “inactive”. `O=C1NC(=S)N/C1=C/c1ccc2ccccc2c1` was tested, and the outcome was “inactive”. `CCOC(=O)c1sc(NC(=O)Nc2ccc(Cl)cc2)nc1C` was tested, and the outcome was “inactive”. With `O=S(=O)(c1ccc(-c2csc(Nc3ccc(Br)cc3)n2)cc1)N1CCCC1` the outcome was “inactive”. For `COc1ccc2nc(NC(=O)CSc3nnc(N)s3)sc2c1`, the outcome was “inactive”. `CCN(CCn1cccn1)Cc1ccccc1OCC(O)CN1CCc2ccccc2C1` (centres undefined) was tested, and the outcome was “inactive”. `Cc1nc(C)c(-c2ccc(SCc3ccccc3F)nn2)s1` was tested, and the outcome was “inactive”. With `Cc1cc2c(c(=O)n1Cc1ccccc1)C1O[C@](c3ccsc3)(Cc3cc(C#N)ccc31)O2` the outcome was “inactive”. `CCOc1ccc(NC(=O)c2cccc(OC(=S)N3CCC(C)CC3)c2)cc1` was tested, and the outcome was “inactive”. With `COc1ccc(S(=O)(=O)Nc2cc(SCC(=O)O)c(O)c3ccccc23)cc1` the outcome was “inactive”. For `COc1ccccc1/C=C/C(=O)NC(=S)Nc1ccc(S(=O)(=O)N(C)c2ccccc2)cc1`, the outcome was “inactive”. In the case of `COc1cnc(-c2ccccn2)nc1N(C)c1ccccc1`, the outcome is reported as “inactive”. With `COc1ccc(Cn2nnnc2C(c2ccccc2)N2CCN(C3CCCC3)CC2)cc1` (centres undefined) the outcome was “inactive”. For `O=C(CC(=O)c1ccccc1)Nc1cc(C(F)(F)F)ccc1Cl`, the outcome was “inactive”. `O=C(NC(=S)Nc1nc(-c2ccc(Br)cc2)cs1)c1cccnc1` was tested, and the outcome was “inactive”. `O=C(N1CCOCC1)N1CCN(S(=O)(=O)c2ccc(Cl)cc2)CC1` was tested, and the outcome was “inactive”. With `CCCCCC1CCC(C(=O)NCCN2CCOCC2)CC1` (centres undefined) the outcome was “inactive”. For `O=C(O)/C(=C\c1ccc(F)cc1)c1ccc(-c2ccccc2)cc1`, the outcome was “inactive”. With `O=C(O)CCC(=O)Nc1ccc(SSc2ccc(NC(=O)CCC(=O)O)cc2)cc1` the outcome was “inactive”. `CCOC(=O)N1CCN(CC(=O)N2c3ccccc3Sc3ccccc32)CC1` was tested, and the outcome was “inactive”. `Cc1ccccc1-c1n[nH]c(=S)n1C` was tested, and the outcome was “inactive”. For `c1ccc2c(c1)nc(N1CCOCC1)c1c3ccccc3[nH]c21`, the outcome was “inactive”. `Cc1ccc(NS(=O)(=O)c2csc(C(N)=O)c2)cc1C` was tested, and the outcome was “inactive”. For `CCN1CCN(CC(=O)Nc2ccc(C(C)=O)cc2)CC1`, the outcome was “inactive”. `Cc1ccc(NC(=O)C(C)N2C(=O)c3ccccc3C2=O)c(C)c1` (centres undefined) was tested, and the outcome was “inactive”. For `CC1CCCCN1S(=O)(=O)c1ccc(C(=O)Nc2ccccc2-c2nc3ccccc3[nH]2)cc1` (centres undefined), the outcome was “inactive”. In the case of `COc1ccc(-c2csc(NC(=S)NC(=O)/C=C/c3ccc(C(C)C)cc3)n2)cc1OC`, the outcome is reported as “inactive”. With `CCOc1ccc(C2Nc3ccc4ccccc4c3-c3c2c(=O)oc2ccccc32)cc1` (centres undefined) the outcome was “inactive”. With `N#CC1=C(N)OC2=C(C(=O)CC(c3ccco3)C2)C1c1ccc(OCc2c(F)cccc2Cl)cc1` (centres undefined) the outcome was “inactive”. For `COc1cc(/C=C2/C(=O)N(c3ccc(Br)cc3)N=C2C)cc(OC)c1OC`, the outcome was “inactive”. `CN(C)c1ccc(N=Nc2ccc(C(=O)O)cc2)cc1` was tested, and the outcome was “inactive”. For `O=C(NCC1CCCO1)c1ccc(OC2CCN(C(=O)C3CC3)CC2)cc1` (centres undefined), the outcome was “inactive”.
